Measured values taken from PubChem BioAssay (EPA / NIEHS).
Results filed as inconclusive are left out. Activity calls are given as the source filed them. The calls were made as follows: active = hit-call score of the fitted dose curve at least 0.9, where 1 is the maximum; inconclusive = response in the unintended direction; inactive = score below 0.9.

read-out: xenobiotic metabolism (CYP1A1), CYP1A1 (gene 1543); experiment: CLD_CYP1A1_48hr: CellzDirect (CLD) Gene Expression Assay for xenobiotic metabolism (CYP1A1) at 48 hours (AID 2283705)
Outline: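 CYP1A1 transcript measured by quantitative nuclease protection (chemiluminescent) 48 h after two daily treatments of human hepatocyte cultures, versus 0.2% DMSO. Morphology-based cytotoxicity flags accompany data; two donor preparations used.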

SMILES	AC50	outcome
COc1ccc(C(=CC(=O)N2CCOCC2)c2ccc(Cl)cc2)cc1OC	4.77 µM (active)	
CCOP(=O)(OCC)Oc1cc(C)nc(C(C)C)n1		inactive
CC(COc1ccc(Oc2ccccc2)cc1)Oc1ccccn1 (configuration not stated)		inactive
CC(C)N(C(=O)SCC(Cl)=C(Cl)Cl)C(C)C		inactive
CSC1=N[C@@](C)(c2ccccc2)C(=O)N1Nc1ccccc1	20 µM (active)	
CCc1cnc(C2=NC(C)(C(C)C)C(=O)N2)c(C(=O)O)c1 (configuration not stated)		inactive
CNC(=O)ON=C(SC)C(=O)N(C)C		inactive
CC(=NC#N)N(C)Cc1ccc(Cl)nc1		inactive
C#CCC1=C(C)C(OC(=O)C2C(C=C(C)C)C2(C)C)CC1=O (configuration not stated)	33 µM (active)	
N#CSCSC#N	7.26 µM (active)	
CCCOCC(=Nc1ccc(Cl)cc1C(F)(F)F)n1ccnc1	6.01 µM (active)	
CC1=NNC(=O)N(/N=C/c2cccnc2)C1	3.97 µM (active)	
CCc1cccc(CC)c1N(COC)C(=O)CCl	1.89 µM (active)	
CNC(=O)ON=C(C)SC		inactive
Nc1nc(N)nc(NC2CC2)n1	11.6 µM (active)	
CCCCOC(=O)[C@@H](C)Oc1ccc(Oc2ccc(C#N)cc2F)cc1		inactive
CCOP(=S)(OCC)OC(Cl)C(Cl)(Cl)Cl (configuration not stated)		inactive
COP(=O)(NC(C)=O)SC (configuration not stated)		inactive
CN(C)[C@@H]1C(=O)C(C(N)=O)=C(O)[C@@]2(O)C(=O)C3=C(O)c4c(O)cccc4[C@@](C)(O)[C@H]3[C@H](O)[C@@H]12		inactive
CCOP(=O)(NC(C)C)Oc1ccc(SC)c(C)c1 (configuration not stated)		inactive
CCOP(=S)(OCC)SCCSCC	20 µM (active)	
CC(C)=CC1C(C(=O)OCN2C(=O)C3=C(CCCC3)C2=O)C1(C)C (configuration not stated)		inactive
